{"source": "PubChem BioAssay (Tox21)", "note": "Records with an inconclusive call do not appear. Entries that show only a call come without a potency. A number with no mark means an inactive call. The source made the active and inactive calls. Calls come from the whole dose curve; as a rule, active = well fitted activation curve with a large enough effect in the signal ratio in the repeat runs (not every such curve was filed as active); inconclusive = weak or mixed curves, or effect the other way; inactive = no such curve, though single readings can be large or run the other way; the % refers to the signal ratio.", "data": [{"target": "Glucocorticoid receptor (Homo sapiens) (UniProt P04150)", "sequence (P04150 whole entry, looked up)": "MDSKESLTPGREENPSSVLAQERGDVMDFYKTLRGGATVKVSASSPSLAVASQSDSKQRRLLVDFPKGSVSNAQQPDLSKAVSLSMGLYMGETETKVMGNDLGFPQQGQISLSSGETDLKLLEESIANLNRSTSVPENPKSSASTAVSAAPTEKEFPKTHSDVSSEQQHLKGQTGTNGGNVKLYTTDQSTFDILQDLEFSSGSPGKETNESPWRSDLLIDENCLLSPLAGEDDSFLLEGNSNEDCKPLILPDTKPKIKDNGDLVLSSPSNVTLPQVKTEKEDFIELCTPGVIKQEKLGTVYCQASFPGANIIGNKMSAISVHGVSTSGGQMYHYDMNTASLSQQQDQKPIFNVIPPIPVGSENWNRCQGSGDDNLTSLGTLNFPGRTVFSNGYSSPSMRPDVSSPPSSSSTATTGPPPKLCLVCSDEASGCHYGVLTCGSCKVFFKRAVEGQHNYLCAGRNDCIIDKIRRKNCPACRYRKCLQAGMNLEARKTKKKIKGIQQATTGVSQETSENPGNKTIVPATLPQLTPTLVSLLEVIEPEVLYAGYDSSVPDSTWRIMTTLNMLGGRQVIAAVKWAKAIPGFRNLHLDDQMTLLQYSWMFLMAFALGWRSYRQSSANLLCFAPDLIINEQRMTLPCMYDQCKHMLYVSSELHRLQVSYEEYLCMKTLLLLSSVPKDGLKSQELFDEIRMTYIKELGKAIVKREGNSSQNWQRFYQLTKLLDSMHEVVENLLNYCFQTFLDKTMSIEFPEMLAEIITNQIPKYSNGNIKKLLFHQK", "test": "qHTS assay to identify small molecule agonists of the glucocorticoid receptor (GR) signaling pathway (AID 720691)", "details": "GR-bla HeLa, beta-lactamase reporter ratio, 18 h; series mostly up to 62.4 µM", "how_it_was_run": "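Fluorescence intensity from LiveBLAzer B/G FRET substrate (2 h, room temperature) reports beta-lactamase expression driven by the glucocorticoid response element in GR-bla HeLa cells after 18 h compound exposure at 37 C.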", "values": [{"molecule": "CCCCS", "Potency": "inactive"}, {"molecule": "CCNC(=O)C(C)OC(=O)Nc1ccccc1", "note": "(centres undefined)", "Potency": "inactive"}, {"molecule": "CC(C)(Sc1cc(C(C)(C)C)c(O)c(C(C)(C)C)c1)Sc1cc(C(C)(C)C)c(O)c(C(C)(C)C)c1", "Potency": "inactive"}, {"molecule": "COC(=O)c1ccccc1Cl", "Potency": "inactive"}, {"molecule": "Cc1ccc2cccnc2c1", "Potency": "inactive"}, {"molecule": "Cc1cc(N)no1", "Potency": "inactive"}, {"molecule": "CN(C)CCC[C@@]1(c2ccc(F)cc2)OCc2cc(C#N)ccc21", "Potency": "inactive"}, {"molecule": "CCN(CC)CC", "Potency": "inactive"}, {"molecule": "O=C(O)CCCCCCCCCC(=O)O", "Potency": "inactive"}, {"molecule": "NC[C@H]1O[C@H](O[C@H]2[C@H](O)[C@@H](O[C@H]3O[C@H](CO)[C@@H](O)[C@H](N)[C@H]3O)[C@H](N)C[C@@H]2N)[C@H](N)[C@@H](O)[C@@H]1O", "Potency": "inactive"}, {"molecule": "Cc1ccc(NC(N)=O)cc1", "Potency": "inactive"}, {"molecule": "CC(C)(O)CCCC1=CCC(C=O)CC1", "note": "(centres undefined)", "Potency": "inactive"}, {"molecule": "CCc1ccc(CC)cc1", "Potency": "inactive"}, {"molecule": "CCCCCCCCCCCCCCCC(=O)OC", "Potency": "inactive"}, {"molecule": "CC[N+](C)(CC)CC", "Potency": "inactive"}, {"molecule": "CCCCCCCCCCCCCCCCN(C)C", "activation": "-0.164% [at 6.9 µM]"}, {"molecule": "CCCC(C)C(O)CC", "note": "(centres undefined)", "Potency": "inactive"}, {"molecule": "N=C(N)N", "Potency": "inactive"}, {"molecule": "CC(C)(C)C(=O)CC(=O)C(C)(C)C", "Potency": "inactive"}]}]}
